PP5 inh = PP5 (human) phosphatase inhibition; purified PP5c, OMFP substrate fluorescence; inhibition, % at 6.7 µM; actives 0.18% (n = 320,000); AID 1987;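 active = inhibition above the campaign's mean inhibition across all tested compounds plus 3 SD, cut at about 9.5% in these data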;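 note: 0% = DMSO only and 100% = 100 µM cantharidin control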
PG9 binder = PG9 antibody binding by small molecule; TR-FRET gp120-PG9 antibody binding; inhibition, % at 6.7 µM; actives 0.43% (n = 360,000); AID 624416; in the data active = inhibition above about 8.5%
Rev-erbA mod = Rev-erb alpha (human) modulation; P20393; Rev-erbα–FITC-DNA binding, fluorescence polarization, 90 min; activity, % at 10 µM; actives 0.79% (n = 370,000); AID 1259318;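 active = activity above about 14%, limit read from the data; passing the limit was not always enough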;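 note: 0% = DMSO wells with 35 nM protein and 100% = DMSO wells with 750 nM protein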
GASC-1 inh = human JMJD2C demethylase inhibition; Q9H3R0; GST-JMJD2C(1-420) H3K9me3 demethylation, DELFIA europium; inhibition, % at 2.35 µM; actives 0.069% (n = 330,000); AID 2099;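 active = more than half of a compound's replicate wells show inhibition beyond 50%, single wells judged on their own value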;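 note: signal counts dimethyl H3K9 product captured on neutravidin plate; 0% = median of DMSO wells and 100% = 0.3 times that DMSO median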
Target sequence (Q9H3R0 1-420 limits assumed): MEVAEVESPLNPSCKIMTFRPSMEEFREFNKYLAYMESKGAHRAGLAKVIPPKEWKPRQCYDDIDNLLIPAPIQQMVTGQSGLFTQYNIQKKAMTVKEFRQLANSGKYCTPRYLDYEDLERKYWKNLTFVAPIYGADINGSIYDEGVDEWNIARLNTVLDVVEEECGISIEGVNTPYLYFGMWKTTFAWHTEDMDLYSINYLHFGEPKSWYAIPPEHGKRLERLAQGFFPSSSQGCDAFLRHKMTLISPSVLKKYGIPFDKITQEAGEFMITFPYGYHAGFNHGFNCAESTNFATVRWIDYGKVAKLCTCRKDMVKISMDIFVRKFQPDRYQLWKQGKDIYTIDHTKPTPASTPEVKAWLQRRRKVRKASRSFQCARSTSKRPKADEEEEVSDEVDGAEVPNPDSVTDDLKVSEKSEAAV
KLK7 zymogen act = proKLK7 (human) activation, primary screen. purified proKLK7, EDANS-DABCYL substrate fluorescence; 100% is mature enzyme control, 0% vehicle. AID 652039. activation, % at 7 µM. actives 0.9% (n = 370,000);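 active = activation above the mean of all tested compounds plus 3 SD, computed per campaign excluding outliers beyond control limits, cut at about 13% in these data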
PP1 inh = counter-screen for PP5 inhibitors: inhibitors of human PP1-alpha. P62136. purified PP1alpha, OMFP fluorescence. AID 2235. inhibition, % at 6.7 µM. actives 0.9% (n = 320,000);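 active = inhibition above the mean inhibition of all tested compounds plus 3 SD, computed separately for each screening campaign, cut at about 15% in these data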
proKLK7 act conf = confirmation of human kallikrein-7 zymogen activators. shares compounds with KLK7 zymogen act. purified proKLK7, EDANS-DABCYL substrate fluorescence; scaled: vehicle 0, mature enzyme 100. activation, % at 7 µM. actives 68% (n = 3,200);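 active = activation, as change over the incubation, above the mean of all tested compounds plus 3 SD, cut at about 13% in these data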
EDANS-DABCYL int = fluorescence interference counter-screen for KLK7 activators. EDANS-DABCYL substrate fluorescence interference, no enzyme, 4 h; solvent 0%, active enzyme control 100%. shares compounds with KLK7 zymogen act. actives 80% (n = 3,200). activation, % at 7 µM. AID 686952;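 active = activation above the all-compound mean plus 3 SD, ignoring values outside control-based bounds, cut at about 4.8% in these data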;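 note: value is the 4 h activation minus the activation read at time zero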
The depositor's hits bear a star; nt = no result shown. Most compounds without a hit are left out; they make up all but 2.8% or so of the library.

SMILES	PP5 inh	PG9 binder	Rev-erbA mod	GASC-1 inh	KLK7 zymogen act	PP1 inh	proKLK7 act conf	EDANS-DABCYL int
Cc1ccc(N=Cc2c(O)c3ccccc3n(C)c2=O)cc1	nt	-2	-6	-1	29*	nt	-131	-103
CCOC(=O)c1c(NC(=O)CN2C(=O)NC3(CCC(CC)CC3)C2=O)sc(C)c1-c1ccc(C)cc1 (stereo not drawn)	1	1	10	5	0	-4	nt	nt
Cc1ccc(S(=O)(=O)N2CC[C@@]3(Cc4ccccc4)Cc4ccccc4C[C@@H]23)cc1	nt	nt	3	nt	nt	nt	nt	nt
CCCCNC(=O)C[C@@H]1C(=O)N(CCc2ccc(Cl)cc2)/C2=C/CCCCC[C@@]21C(=O)OCC	nt	nt	6	nt	0	nt	nt	nt
c1csc(C2C3=C(Nc4ncnn42)c2ccccc2OC3)c1 (stereo not drawn)	1	0	-2	1	17*	3	34*	31*
CCN1CCN(C(=O)c2cc3c(=O)n4ccccc4nc3s2)CC1	0	-2	1	-2	55*	-2	44*	57*
COCCCn1c(=N)c(C(=O)NCC2CCCO2)cc2c(=O)n3cccc(C)c3nc21 (stereo not drawn)	-1	2	-5	6	121*	-2	61*	71*
CC1(C)Cc2ccccc2-c2nc(NCCCO)[nH]c(=O)c21	-1	0	0	-3	39*	-3	-1	-8
C[C@H](O)[C@@H]1C(=O)N2CCc3c([nH]c4cccc(-c5ccccc5)c34)[C@@H]2C[C@@H]1N(C)C(=O)OCc1ccccc1	nt	-2	5	nt	-26	nt	nt	nt
CCOC(=O)c1nn(-c2ccc(F)cc2)c2nc(-c3ccccc3)c(C#N)c(=O)n12	7	2	7	3	40*	3	138*	146*
Cc1cccc(-n2c(O)c(C=Nc3ccccc3O)c3ccccc3c2=O)n1	1	-4	6	16	18*	-1	11	9.4*
COc1cccc(CNC(=O)Cn2c(-c3ccccc3)cc(C(C)=O)c2C)c1OC	nt	nt	-2	nt	-1	nt	nt	nt
COc1ccc(O)c(C(=O)CC(=O)c2cccnc2)c1	nt	-1	-5	nt	55*	nt	229*	235*
Cc1cc(C)c(C#N)c(SCC(=O)CC(=O)OC(C)C)n1	3	0	-1	4	45*	-2	72*	69*
Cc1cccc(N=c2oc3cc(O)ccc3cc2C(N)=O)c1	3	0	6	-2	53*	3	27*	27*
O=C(NN=Cc1ccco1)c1cccnc1	nt	nt	-1	nt	-4	nt	nt	nt
COc1ccc2c3c(n(C(=O)OC(C)(C)C)c2c1)C1CC=C(COC(C)=O)CN1CC3 (stereo not drawn)	nt	-1	-2	nt	18*	nt	8	9.5*
O=C(COC(=O)c1ccccc1NCCO)NNC(=O)c1cccs1	0	-2	6	4	38*	-4	35*	37*
N=c1c(C(=O)NCCc2ccccc2)cc2c(=O)n3ccccc3nc2n1CC1CCCO1 (stereo not drawn)	0	1	-5	-2	99*	2	9	7.7*
CCCCc1cc(=O)oc2c(CN(CC)CC)c(O)c(Cl)cc12	4	3	-3	3	63*	-6	70*	71*
CS(=O)(=O)NN1C(=O)c2ccccc2NC12CCCC2	0	-1	-4	8	72*	-9	38*	51*
Nc1nccnc1C(=O)OCC(=O)Nc1ccc2[nH]c(=O)[nH]c2c1	-1	-2	-15	-10	27*	-1	53*	48*
COCCN1C=C(C(=O)OC)C(c2ccc3c(c2)OCO3)C(C(=O)OC)=C1	-2	1	-1	-5	-1	0	nt	nt
O=S(=O)(O)c1ccc(N2N=C(c3ccccc3)CC2c2ccccc2)cc1 (stereo not drawn)	4	-1	-3	5	56*	1	72*	66*
CN(C)c1ccc(-c2nc3ncc(Cl)cc3[nH]2)cc1	nt	nt	-5	nt	17*	nt	-3	12*
SMILES	PP5 inh	PG9 binder	Rev-erbA mod	GASC-1 inh	KLK7 zymogen act	PP1 inh	proKLK7 act conf	EDANS-DABCYL int
O=C(Oc1ccc2ccc(=O)oc2c1)C1CCCCC1	3	-1	-10	-1	107*	2	337*	301*
O=S1(=O)c2c(NCc3ccco3)cccc2Oc2ccccc2CN1Cc1cn(Cc2ccccc2C(F)(F)F)nn1	nt	nt	-3	nt	-2	nt	nt	nt
CCn1c(COc2ccc(C)cc2)nnc1SCC(=O)Nc1ccccc1-c1ccccc1	nt	nt	-1	nt	0	nt	nt	nt
Cc1c(CCC(=O)NC2CC2)c(=O)oc2cc(O)ccc12	4	0	0	6	86*	-6	62*	73*
COc1ccc2nc(N3C(=O)C(O)=C(C(=O)c4ccco4)C3c3ccc(OC)c(OC)c3)sc2c1 (stereo not drawn)	nt	0	-3	nt	2	nt	nt	nt
CC(=O)OCCn1c2nc(=O)[nH]c(=O)c-2nc2cc(C)c(C)cc21	nt	0	7	-6	31*	nt	62*	71*
COc1cccc(NC(=O)N(C)C[C@H]2OCc3ccccc3-c3c(n(C)c4ccccc34)C(=O)N([C@H](C)CO)C[C@H]2C)c1	nt	-1	0	nt	1	nt	nt	nt
O=C(Nc1nc(-c2ccccn2)cs1)C1CCCC1	-1	1	-4	-43	0	11	nt	nt
O=C(CSc1nnc(SCc2ccccc2)s1)N/N=C/C=C\c1ccco1	4	-2	-8	5	0	7	nt	nt
COc1ccc(-n2c(COc3ccccc3)nnc2SCc2nc3ccccc3[nH]2)cc1	nt	nt	-1	nt	0	nt	nt	nt
CCOC(=O)CC1C(=O)NCCN1C(=O)c1cc2c(=O)n3cccc(C)c3nc2s1 (stereo not drawn)	1	1	-2	9	43*	-1	25*	32*
COc1ccc(-c2cc(C(=O)NN=Cc3ccc(-c4ccccc4)cc3)[nH]n2)cc1	nt	nt	-10	nt	1	nt	nt	nt
COCCNC(=O)/C(C#N)=C/c1cn(CC(=O)NCc2ccco2)c2ccccc12	-1	0	-2	19	75*	-3	8	5.8*
Cc1cc(-c2n[nH]c(=S)n2N=Cc2c3ccccc3cc3ccccc23)n[nH]1	nt	nt	5	nt	-19	nt	nt	nt
Nc1nc(-c2ccc3c(c2)CCCC3)cs1	4	-2	4	nt	1	1	nt	nt
CSc1ccc(/C=C/C(=O)c2c(O)cc(C)oc2=O)cc1	1	0	3	-24	14*	11	-4	-3
C/C(C=NNC(=O)CSc1nnc(-c2ccc(Cl)cc2)n1-c1ccc(C)cc1)=C\c1ccccc1	nt	nt	-1	nt	0	nt	nt	nt
Cc1noc(C)c1C(=O)N1CCC(n2nnc3ncccc32)CC1	nt	nt	6	nt	0	nt	nt	nt
